ELG1 genotox = genotoxicity induction in ELG1-luciferase HEK293T cells; 330,000 tested, 1.3% active; AID 504466; HEK293T ELG1-luciferase reporter, luminescence, 16 h; Potency, µM (titrated, usually from 46 µM), for inactives: at the top dose activity change, positive = activation, hits mostly activators; note: % of control where 0% means no effect; nearly all actives have a fitted effect of over 60% in size
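HEK293T cells expressing luciferase-tagged ELG1 were treated with compound or DMSO for 16 hr at 37°C. Luciferase activity was then read after 30 min with ONE-Glo at room temperature; rising signal flags genetic stress.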
Rab9 promoter act = activators of Rab9 promoter. AID 485297. 320,000 tested, 2.8% active. Huh7 Rab9 promoter-luciferase reporter, luminescence, 24 h. Potency, µM (top dose mostly 9.22 µM), without a hit: top-dose activation, negative = inhibition, most hits filed as activators; note: % of control where 0% means no effect; nearly all actives have a fitted effect of over 60% in size
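Measured in stably transfected Huh7 cells bearing a Rab9 promoter–luciferase construct: 24 h compound treatment at 37 °C, followed by luminescence detection.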
FLuc counter = inhibits or activates purified firefly luciferase, miR-21 counter-screen. AID 588342. Potency, µM (top dose mostly 57.5 µM), inactives show at the highest dose activity change, negative = inhibition, usual class: inhibitors. 360,000 tested, 6.9% active. P08659. purified FLuc, Km substrates, luminescence inhibition;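 note: plate controls were vehicle for no effect and reference inhibitor for full effect; nearly all actives have a fitted effect of over 55% in size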
Target sequence (P08659 whole entry, looked up): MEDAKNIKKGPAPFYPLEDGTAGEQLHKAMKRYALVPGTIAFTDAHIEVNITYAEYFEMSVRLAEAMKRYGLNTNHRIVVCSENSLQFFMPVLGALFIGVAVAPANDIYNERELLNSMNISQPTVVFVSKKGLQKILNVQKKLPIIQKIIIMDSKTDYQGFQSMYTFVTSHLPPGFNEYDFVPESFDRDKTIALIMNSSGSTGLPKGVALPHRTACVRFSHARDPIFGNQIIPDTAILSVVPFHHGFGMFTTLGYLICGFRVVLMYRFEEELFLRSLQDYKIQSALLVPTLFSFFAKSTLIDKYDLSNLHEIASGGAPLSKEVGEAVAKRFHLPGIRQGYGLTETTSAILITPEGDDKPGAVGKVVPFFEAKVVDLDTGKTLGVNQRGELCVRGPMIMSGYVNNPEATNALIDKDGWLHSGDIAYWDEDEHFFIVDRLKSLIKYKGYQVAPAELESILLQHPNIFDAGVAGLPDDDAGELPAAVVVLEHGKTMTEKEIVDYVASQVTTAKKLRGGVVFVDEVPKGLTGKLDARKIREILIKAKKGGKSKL
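Biochemical qHTS of compounds, final roughly 60 µM downward over six points, against 10 nM purified firefly luciferase using Km concentrations of substrates (10 uM D-luciferin, 10 uM ATP) in Tris acetate pH 7.5 buffer; luminescence output.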
Luc counter = Kinase-Glo luciferase inhibition (counter-screen). Potency, µM (series often up to 38.3 µM), inactives show at the top dose activity change, negative = inhibition, hits mostly inhibitors. AID 1379. Q27757. 200,000 tested, 0.28% active. Kinase-Glo luciferase, ATP luminescence, 8 min; note: % is set by controls: 0 for no effect and ±100 for the full control effect; nearly all actives have a fitted effect of over 60% in size
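Substrate mix (final 50 mM imidazole pH 7.2, 50 mM KCl, 7 mM MgCl2, 10 uM ATP, 0.01% Tween 20, 0.05% BSA) plus pin-tool compound, then Kinase-Glo detection mix; 8 min ambient, luminescence read.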
SMN2 splice enh = enhancers of SMN2 splice variant expression; HEK293 SMN2-luciferase splicing reporter, luminescence, 30-36 h; AID 1458; 210,000 tested, 2.8% active; Potency, µM (titrated, usually from 46.1 µM), for the others: at the highest dose activity change, positive = activation, hits mostly activators; note: % of control where 0% means no effect; nearly all actives have a fitted effect of over 55% in size
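HEK293 cells carry an SMN2 minigene-luciferase reporter in which exon 7 inclusion puts luciferase in frame. Cells were seeded at 2000 cells/well, attached for 10-12 hours, then exposed to compounds for 30-36 hours at 37C before ONE-Glo luminescence.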
NPC1 promoter act = activators of NPC1 promoter; Huh7 NPC1 promoter luciferase reporter, 24 h; Potency, µM (highest dose often 9.22 µM), without a hit: at the top dose activation, hits mostly activators; 320,000 tested, 2.4% active; note: % of control where 0% means no effect; nearly all actives have a fitted effect of over 60% in size
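Luminescence read-out of NPC1 promoter-driven luciferase in stably transfected Huh7 cells; compounds delivered in DMSO and left 24 h at 37C, 5% CO2, qHTS titration format.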
* hit, by the source's call; ? = inconclusive; nt = not tested or not shown; [ ] = another dose, or the depositor's remark. In the library only some 7.3% were active in any assay of this set; here they are far more common. Calls come from the whole dose curve; as a rule, active = well fitted curve in the direction sought with a large enough effect; inconclusive = small, poorly fitted or top-dose-only effect, or another doubt; inactive = no such curve, though single readings can be large; an effect the other way counts as inactive or inconclusive. Potency is the fitted concentration of half-maximal effect.

SMILES | ELG1 genotox | Rab9 promoter act | FLuc counter | Luc counter | SMN2 splice enh | NPC1 promoter act
CC(C)C[C@H](N)C(=O)O | nt | nt | nt | -2%[7.66 µM] | 12%[9.22 µM] | nt
COc1ccc(C(=O)NCCc2ccccc2)cc1OC | 17% | 4µM* | ? | nt | nt | ?
COc1cc2c(C(=O)N(C)c3cc(Cl)ccc3OC)cn(CC(C)C)c(=O)c2cc1OC | nt | nt | -5% | nt | -19% | nt
Cc1ccc(S(N)(=O)=O)cc1NC(=O)/C=C/c1ccc2c(c1)OCO2 | 1% | 3% | 24µM* | 0% | -5% | -1%
CN(C)CCNc1ccccn1 | nt | nt | nt | -2%[7.66 µM] | -8%[9.22 µM] | nt
Nc1nn2cc(-c3ccccc3)nc2c2ccccc12 | 5.2µM* | 3.2µM* | 1.9µM* | ? | 4.5µM* | ?
COc1ccc(N2CCN(S(=O)(=O)c3ccc4c(c3)CC(C)N4C(C)=O)CC2)cc1 (centres undefined) | nt | nt | -4% | nt | nt | nt
Cc1cccc(C)c1OCc1cc(C(=O)N2CCCCCCC2)no1 | 4% | 23% | ? | nt | nt | 15%
COc1cc(OC)c(NC(=O)c2oc3ccc4c(c3c2C)C(=O)CC(C)(C)O4)cc1Cl | nt | nt | 5.4µM* | nt | nt | nt
COc1ccc2nc(-c3ccccc3)cc(C(=O)OCC(=O)N3CCCCC3)c2c1 | -8% | -1% | 21µM* | nt | nt | -3%
O=C(Cc1ccccc1)NNC(=O)c1ccc(NC(=O)c2ccccc2)cc1 | ? | 2% | 4% | 0% | 11% | -3%
O=C(O)c1cc(-c2ccccc2)n[nH]1 | 1% | 0% | -11% | 2% | -1% | -1%
COc1ccc(CN(C(=O)c2ccc(C)cc2)c2cccc(N)c2)cc1 | -3% | 1% | -7% | nt | nt | -4%
CCOc1cc(S(=O)(=O)n2c(C)nc3ccccc32)ccc1F | -14% | -9% | -1% | 2% | -30% | 1%
Nc1c(C(=O)c2ccccc2)oc2ccc(Br)cc12 | 4.6µM* | 3.5µM* | 3µM* | -2% | 16µM* | 3.2µM*
C/C(=N\NC(=O)c1ccc(Cl)cc1)c1cccnc1 | ? | ? | 17µM* | nt | nt | ?
O=C(CN1C(=O)COc2ccc(S(=O)(=O)NC3CCCC3)cc21)NCc1ccc(Cl)cc1 | nt | nt | -3% | nt | nt | nt
Cc1cc(C)c(C(CC(=O)c2cccs2)C(C#N)C#N)c(C)c1 (centres undefined) | 18µM* | 3.5µM* | 12µM* | 2% | ? | ?
O=C(N/N=C/c1ccc2nccnc2c1)c1ccncc1 | -1% | 0% | ? | nt | nt | -8%
S=C(Nc1ccc(Cl)cc1)N1CCCCC1 | 1% | 1% | 12µM* | 0% | 12% | 7%
O=[N+]([O-])c1cccc(I)c1 | nt | nt | nt | nt | -6% | nt
Nc1c(-c2ccc(Cl)cc2)nnn1-c1ccccc1 | ? | 2.2µM* | ? | -12% | nt | 3.2µM*
Cc1cc(C)n(-c2nc3cc(Cl)ccc3nc2Nc2ccc(CC(=O)O)cc2)n1 | nt | nt | ? | nt | 8% | nt
CC1CC1c1ccc(/C=C(\C#N)C(=O)Nc2ccc(Cl)cc2)o1 (centres undefined) | ? | 3.5µM* | 4.8µM* | -4% | 8.9µM* | 3.5µM*
COCC(=O)N1CCC2(CC1)CCN(c1ncccn1)CC2 | nt | nt | nt | 0% | -7% | nt
O=C(N/N=C/c1ccc2c(c1)OCO2)c1ccccn1 | ? | 0.4µM* | 2.1µM* | 10µM* | 3.5µM* | 0.32µM*
COc1ccccc1NC(=O)CSc1nnc(NC(=O)c2ccco2)s1 | 14% | 8% | 15µM* | nt | nt | -1%
COC(=O)N1CCCc2cc(S(=O)(=O)NCc3ccccc3)ccc21 | nt | nt | -10% | nt | -6% | nt
Cc1ccc(NC(=O)c2oc3ccc4c(c3c2C)C(=O)CC(C)(C)O4)c(C)c1 | nt | nt | 4.3µM* | nt | nt | nt
COc1ccccc1NC(=O)COC(=O)CNC(=O)c1ccc(OC)c(OC)c1 | 18µM* | 21% | -1% | -1% | 5µM* | 14%

Source: PubChem (National Center for Advancing Translational Sciences (NCATS))
